According to PubChem BioAssay (NCATS):
Inconclusive results are not listed. Unless noted, the call rests on the fitted dose curve; in most records, active means well fitted curve in either direction with a large enough effect (not every such curve was filed as active); inconclusive means small, poorly fitted or top-dose-only effect, or another doubt; inactive means flat fitted curve, though single readings scatter.

How the values were obtained:
[1] = AP1 Signaling Pathway (AID 357); conditions: ME-180 AP-1-bla reporter, EGF-induced, beta-lactamase ratio, 5 h; at 17.2 µM (top of the series) unless noted;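 further: ME-180 reporter cells stimulated with EGF at its EC50 level; on the % scale 0 is the no-effect control and ±100 the full control effect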
Outline: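 Titration-series screen for positive or negative modulators of EC50 EGF-induced signaling in ME-180 cells carrying an AP-1-driven beta-lactamase reporter. After 5 hours at 37 degrees Celsius, CCF4 460nm/530nm emission ratio gave %Activity; AC50 values derived.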

[2] = NFAT Signaling Pathway (AID 444); conditions: Jurkat NFAT-bla M1, carbachol, beta-lactamase ratio, 5 h; at 17.2 µM (top of the series) unless noted;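 further: carbachol stimulus at about its EC50 of 1 µM final; on the % scale 0 is the no-effect control and ±100 the full control effect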
Outline: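 Jurkat cells with NFAT-driven β-lactamase reporter and co-expressed M1 receptor, stimulated with carbachol (final 1 uM, ~EC50), compound titration, 5 h at 37 °C. CCF4 loaded 1 h at RT; 460/530 nm ratio gave %activity and AC50.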

[3] = Stat Signaling Pathway (AID 446); conditions: ME-180 SIE beta-lactamase reporter, IL-6 stimulated, 5 h; at 17.2 µM (top of the series) unless noted;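 further: ME-180 cervical cancer cells given 40 pM IL-6 alongside compound; SIE-controlled beta-lactamase reporter measured as 460/530 nm FRET emission ratio; on the % scale 0 is the no-effect control and ±100 the full control effect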
Outline: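 Reporter line: ME-180 cervical carcinoma, SIE-beta-lactamase. Treatment: compound with 40 pM IL-6, 5 hrs, 37 C, in low-serum OPTI-MEM with 10 mM HEPES pH 7.3. Detection: 460/530 nm fluorescence.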

[4] = target: Glucocorticoid receptor (Homo sapiens) (UniProt P04150); experiment: GR-GFP Redistribution (AID 450;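 active means compounds whose dose series gives a full or clear partial fitted curve of increased nuclear translocation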; further: potency means the concentration at half of the fitted maximal effect)
Chain of Glucocorticoid receptor (Homo sapiens) (P04150 whole entry, looked up): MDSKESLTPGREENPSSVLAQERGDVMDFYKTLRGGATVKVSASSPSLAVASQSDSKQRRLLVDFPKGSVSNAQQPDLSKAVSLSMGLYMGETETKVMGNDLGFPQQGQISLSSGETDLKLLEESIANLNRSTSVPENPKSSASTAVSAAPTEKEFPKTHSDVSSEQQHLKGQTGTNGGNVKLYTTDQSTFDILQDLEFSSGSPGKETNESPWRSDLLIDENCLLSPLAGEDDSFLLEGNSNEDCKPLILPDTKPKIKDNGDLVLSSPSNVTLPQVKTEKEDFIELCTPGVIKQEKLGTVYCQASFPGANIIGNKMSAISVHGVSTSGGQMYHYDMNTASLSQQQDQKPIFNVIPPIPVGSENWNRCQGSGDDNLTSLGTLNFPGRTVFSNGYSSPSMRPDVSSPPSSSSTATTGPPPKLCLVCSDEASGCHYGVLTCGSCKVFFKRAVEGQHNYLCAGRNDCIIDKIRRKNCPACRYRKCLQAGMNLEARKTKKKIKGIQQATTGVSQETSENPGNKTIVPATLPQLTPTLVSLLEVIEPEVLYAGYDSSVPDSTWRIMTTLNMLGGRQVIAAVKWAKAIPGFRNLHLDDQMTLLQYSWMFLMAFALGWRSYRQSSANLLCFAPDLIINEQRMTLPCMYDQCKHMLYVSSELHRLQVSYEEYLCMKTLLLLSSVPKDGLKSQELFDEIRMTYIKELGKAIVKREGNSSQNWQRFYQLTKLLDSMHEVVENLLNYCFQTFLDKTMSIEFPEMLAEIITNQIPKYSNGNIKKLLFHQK

CCSc1nnc(NC(NC(=O)c2ccco2)(C(F)(F)F)C(F)(F)F)s1
inactive: activity change, negative = inhibition [1] 15.1% | activity change, negative = inhibition [2] -7.65% | activity, negative = inhibition [3] 3.98% | Potency [4] > 20.6 µM

CCOc1cc(C2Nc3ccccc3C(=O)N2c2ccccc2OC)ccc1O (stereo not given)
inactive: activity change, negative = inhibition [1] 18.3% | activity change, negative = inhibition [2] 6.73% | activity, negative = inhibition [3] 5.03% | Potency [4] > 20.6 µM

O=C(C1=C(O)C(=O)N(c2ncccn2)C1c1cccc(Cl)c1)c1ccco1 (stereo not given)
inactive: activity change, negative = inhibition [1] -4.37% | activity change, negative = inhibition [2] 22.6% | activity, negative = inhibition [3] -6.45% | Potency [4] > 20.6 µM

CCC(C(=O)Nc1nccs1)(C(F)(F)F)C(F)(F)F
inactive: activity change, negative = inhibition [1] 0.462% | activity change, negative = inhibition [2] 11.5% | activity, negative = inhibition [3] -9.76% | Potency [4] > 20.6 µM

CCOC(=O)C(C)Oc1nc(Oc2ccccc2)nc(N(C)C)n1 (stereo not given)
inactive: activity change, negative = inhibition [1] -9.94% | activity change, negative = inhibition [2] 11% | activity, negative = inhibition [3] 2.57% | Potency [4] > 20.6 µM

CC1(C)Cc2c(c(N3CCOCC3)nc3sc4c(=O)[nH]cnc4c23)CS1
inactive: activity change, negative = inhibition [1] 4.29% | activity change, negative = inhibition [2] 5.56% | activity, negative = inhibition [3] -18.3% | Potency [4] > 20.6 µM

CC1(c2cnc(Nc3ccccc3)s2)CCC(=O)O1 (stereo not given)
inactive: activity change, negative = inhibition [1] -10.6% | activity change, negative = inhibition [2] -7.05% | activity, negative = inhibition [3] 22.3% | Potency [4] > 20.6 µM

CC(C)Nc1nc(NC(C)C)nc(N(C)n2cnnc2)n1
inactive: activity change, negative = inhibition [1] 9.58% | activity change, negative = inhibition [2] -6.19% | activity, negative = inhibition [3] 4.66% | Potency [4] > 20.6 µM

CC1(C)Cc2c(sc3[nH]c(=S)n(Cc4ccco4)c(=O)c23)CO1
inactive: activity change, negative = inhibition [1] -2.74% | activity change, negative = inhibition [2] -5.17% | activity, negative = inhibition [3] -8.92% | Potency [4] > 20.6 µM

Cc1cc2c(c(=O)o1)C(Cc1ccccc1)C(C#N)=C(N)O2 (stereo not given)
inactive: activity change, negative = inhibition [1] 4.23% | activity change, negative = inhibition [2] 9.9% | activity, negative = inhibition [3] -12.4% | Potency [4] > 20.6 µM

CCCCC(C(=O)O)C(C)CC(=O)Nc1cccc(C(=O)O)c1 (stereo not given)
inactive: activity change, negative = inhibition [1] 5.92% | activity change, negative = inhibition [2] -0.782% | activity, negative = inhibition [3] 12.4% | Potency [4] > 20.6 µM

COc1ccc(Nc2nnc(C)c3ccccc23)cc1C(N)=O
inactive: activity change, negative = inhibition [1] -4.55% | activity change, negative = inhibition [2] 10.7% | activity, negative = inhibition [3] -9.16% | Potency [4] > 20.6 µM

COc1ccc(Cl)cc1N=Cc1c(O)cc(C)oc1=O
inactive: activity change, negative = inhibition [1] -3.56% | activity change, negative = inhibition [2] -6.83% | activity, negative = inhibition [3] 5.26% | Potency [4] > 20.6 µM

Cc1ccc(NC(=O)Cn2nc(C)c3ccccc3c2=O)cc1
inactive: activity change, negative = inhibition [1] 14.3% | activity change, negative = inhibition [2] 10.1% | activity, negative = inhibition [3] 6.34% | Potency [4] > 20.6 µM

CNC(=O)CCn1nc(-c2ccccc2)c2ccccc2c1=O
inactive: activity change, negative = inhibition [1] 5.34% | activity change, negative = inhibition [2] -2.43% | activity, negative = inhibition [3] 1.15% | Potency [4] > 20.6 µM

Cc1cc(C)n(CC(=O)n2c3c(c4ccccc42)CCCC3)n1
inactive: activity change, negative = inhibition [1] 5.13% | activity change, negative = inhibition [2] 0.496% | activity, negative = inhibition [3] 9.09% | Potency [4] > 20.6 µM

O=C1C=C(O)CC(c2cccs2)C1 (stereo not given)
inactive: activity change, negative = inhibition [1] -0.0121% | activity change, negative = inhibition [2] -1.83% | activity, negative = inhibition [3] -2.06% | Potency [4] > 20.6 µM

O=C(CCC1CCCC1)N1CCC(N2CCN(c3ccccc3)CC2)CC1
inactive: activity change, negative = inhibition [1] -5.6% | activity change, negative = inhibition [2] -29.5% | activity, negative = inhibition [3] 9.85% | Potency [4] > 20.6 µM

Cc1c(/C(O)=C2\C(=O)C(=O)N(CCN(C)C)C2c2cccs2)cnn1-c1ccccc1 (stereo not given)
inactive: activity change, negative = inhibition [1] 6.26% | activity change, negative = inhibition [2] -10.6% | activity, negative = inhibition [3] -3.53% | Potency [4] > 20.6 µM

COc1ccc(OC)c(C2C(C#N)=C(N)Oc3cc(C)n(Cc4ccccn4)c(=O)c32)c1 (stereo not given)
inactive: activity change, negative = inhibition [1] 1.88% | activity change, negative = inhibition [2] -20.4% | activity, negative = inhibition [3] -2.84% | Potency [4] > 20.6 µM

COc1cccc2c(=O)c(SC(F)(F)C(F)C(F)(F)F)c(C)[nH]c12 (stereo not given)
inactive: activity change, negative = inhibition [1] -13.4% | activity change, negative = inhibition [2] 4.93% | activity, negative = inhibition [3] 2.33% | Potency [4] > 20.6 µM

Cc1c(N2C(=O)SC(CC(=O)O)C2=O)c(=O)n(-c2ccccc2)n1C (stereo not given)
inactive: activity change, negative = inhibition [1] -20.4% | activity change, negative = inhibition [2] 10.6% | activity, negative = inhibition [3] 6.13% | Potency [4] > 20.6 µM

COc1ccc(/C=N/n2cncn2)cc1COc1ccc(NC(C)=O)cc1
inactive: activity change, negative = inhibition [1] -1.63% | activity change, negative = inhibition [2] 2.89% | activity, negative = inhibition [3] -3.18% | Potency [4] > 20.6 µM

O=C(c1cccc2ccccc12)N1CCC(N2CCN(c3ccccc3)CC2)CC1
inactive: activity change, negative = inhibition [1] -7.39% | activity change, negative = inhibition [2] -0.0782% | activity, negative = inhibition [3] -1.11% | Potency [4] > 20.6 µM

CC1CC(C(F)(F)F)n2ncnc2N1 (stereo not given)
inactive: activity change, negative = inhibition [1] 5.99% | activity change, negative = inhibition [2] -3.22% | activity, negative = inhibition [3] 12.9% | Potency [4] > 20.6 µM
